The values that follow come from PubChem BioAssay.

A short description of assay [1]: reducers of endogenous Her2 protein level, primary screen, SKBR3 breast tumor cells, AlphaScreen, ATP viability (AID 461;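 active = Her2 level under about 52% in both replicate screens, with viability over 70% of control, limit read from the data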;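 as to Her2 level: lower value means less Her2 protein in the cells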;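 as to viability: percent of carrier control wells set as 100% viability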). Conditions: 18-24 h, measured here: SKBR3 viability, ATP luminescence, at 10 µM. In general terms: In Alpha technology, singlet oxygen from a donor bead excites a nearby acceptor bead.
Assay [2] addresses Receptor tyrosine-protein kinase erbB-2 (Homo sapiens) (UniProt P04626). Described as above. As to conditions: 18-24 h, at 10 µM, stronger effect = lower value.
The nature of assay [3]: SK-BR-3 cell growth inhibitors, pilot screen, 24 h, human (AID 572;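 active = viability at or below 10% of carrier control in both of two separate runs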;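 also: compound exposure lasted between 18 and 24 h rather than exactly 24 h; 100% = carrier-treated control wells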). Conditions: SK-BR-3 viability, CellTiter-Glo luminescence, at 10 µM, stronger effect = lower value. (In general: In ATP-based viability assays light output follows the ATP content of the culture.)
Assay [4] in a line: HUVEC growth inhibition – cell-based, human, primary screen (AID 575;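 active = viability at or below 30% in both replicate assays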;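 also: 100% = median of untreated cell wells with 0.1% DMSO on each plate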). Conditions: HUVEC proliferation, CellTiter-Glo luminescence, 72 h; at 10 µM; stronger effect = lower value.
Assay [5] in a line: growth inhibitors of H69AR lung tumor, primary screen, human, duplicate replicates (AID 580;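 active = viability at or under a set limit in both replicates, limit being median viability minus 3 SD, cut at about 48% in these data, passing the limit was not always enough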;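 also: 100% = mean luminescence of untreated wells and 0% = no signal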). Conditions: H69AR lung tumor cells viability, ATP luminescence, 72 h; at 10 µM; stronger effect = lower value.
A short description of assay [6]: reversal of MRP1-mediated doxorubicin resistance, pilot screen, H69AR cells, doxorubicin co-treatment (AID 601;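 active = viability loss from added drug above about 55%, and viability with drug at most 40%, in both replicates, limit read from the data, passing the limit was not always enough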). Conditions: CellTiter-Glo, 72 h, at 10 µM; for differential viability (reversal): stronger effect = higher value.
Assay [7] in a line: 384-well plate pilot, post-Golgi transport modulator project, inhibition of yeast transport mutant growth (AID 636; in the data active = inhibition above about 31%). As to conditions: absorbance 615 nm, about 18 h, stronger effect = higher value.
Assay [8] can be described thus: growth suppression of yeast trafficking mutant, preliminary HTS, modulators of trafficking downstream of Golgi apparatus project, 1536-format plate, OD 615 nm (AID 637; in the data active = inhibition above about 30%). Conditions: yeast transport mutant growth, absorbance 615 nm, 18 h; stronger effect = higher value.
Assay [9] in a line: OD615 S. cerevisiae growth inhibition, permissive medium, pilot counter-assay, permissive growth control for S. cerevisiae lifespan shortening project (AID 705;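 active = growth inhibition above 25% in both replicates, a cutoff set 3 SD above the mean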). Conditions: OD615, 24 h, at 10 µM, stronger effect = higher value.
Assay [10] in a line: Restrictive medium S. cerevisiae growth inhibition, OD615, pilot screen of yeast lifespan reduction project, restrictive growth control (AID 706;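 active = growth inhibition above a set limit, 3 SD over mean compound inhibition, in both replicates, cut at about 43% in these data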;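 also: modified DeaD lifespan yeast strain shifted to restrictive glucose medium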). As to conditions: OD615, 48 h, at 10 µM, stronger effect = higher value.
Assay [11] can be described thus: viability gain of MRP-1-high H69AR cells under doxorubicin, pilot screen, MRP-1 activator project, CellTiter-Glo, duplicate (AID 807;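 active = viability increase at or above a cutoff of the median across tested compounds plus 3 SD, cut at about 8.5% in these data, passing the limit was not always enough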;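 also: compound pretreatment 18-22 h then 72 h combined with doxorubicin; 0% = doxorubicin alone and 100% = vehicle without doxorubicin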). As to conditions: H69AR viability with doxorubicin, CellTiter-Glo luminescence; at 10 µM; stronger effect = higher value.
Assay [12] in a line: growth suppression of beta-catenin knockout HCT116, pilot screen, human colon tumor cells (AID 823;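 active = cell viability at or below a set limit in both duplicate runs, the limit being the all-compound median minus 4 SD, cut at about 23% in these data, passing the limit was not always enough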;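 also: 0% = wells killed by 20 µM Hyamine and 100% = untreated DMSO cell wells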). Conditions: CellTiter-Glo, 60 h, at 10 µM, stronger effect = lower value.
The nature of assay [13]: growth suppression of PTEN-deleted HCT116, pilot screen, cell-based, HCT116 clonal line, CellTiter-Glo (AID 824;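 active = viability at or below 27.92% in each of two runs, the all-compound median minus 4 SD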;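 also: 0% = 20 µM Hyamine control and 100% = vehicle cell control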). Conditions: 60 h, at 10 µM, stronger effect = lower value.
Assay [14] can be described thus: inhibitors of the yeast RAM network, pilot screen, dse1pr::URA3 reporter, 5-FOA selection (AID 869).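 Also: 0% = DMSO wells with no growth and 100% = 10 µM 1-NA-PP1 with full growth; RAM network block rescues cells from 5-FOA so hits raise OD615 growth.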 As to conditions: S. cerevisiae dse1pr::URA3 5-FOA growth, OD615, 2 d; at 10 µM; stronger effect = higher value; strain carries analog-sensitive mutant Cbk1 kinase.
Assay [15] in a line: RAM signaling pathway blockade in yeast – S. cerevisiae, Pdr1DBD-CYC8 efflux-inhibited sensitized strain, primary screen (AID 1298;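 active = RAM network inhibition above 8.4% in each of two replicates, 3 SD over the compound average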;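 also: 0% = DMSO untreated cells without growth and 100% = 10 µM 1-NA-PP1 full growth; higher means more yeast growth rescued from 5-FOA killing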). As to conditions: S. cerevisiae cbk1-as DSE1-URA3 strain, 5-FOA growth OD615, 2 d; at 50 µM; stronger effect = higher value.
Where [16] appears, read: H69AR cells + 2 uM doxorubicin, measured here: viability with 2 uM doxorubicin, stronger effect = lower value.
Where [17] appears, read: H69AR cells, compound alone cytotoxicity.

The structures appear in SMILES notation. Results filed as inconclusive are left out. Activity calls are given as the source filed them.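 The calls were made as follows, unless noted: active = inhibition over a set limit, the all-compound mean plus 3 SD, in both replicate runs; inconclusive = over that limit in just one replicate run; inactive = at or under that limit in both runs.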

Sequence of Receptor tyrosine-protein kinase erbB-2 (Homo sapiens) (P04626 whole entry, looked up): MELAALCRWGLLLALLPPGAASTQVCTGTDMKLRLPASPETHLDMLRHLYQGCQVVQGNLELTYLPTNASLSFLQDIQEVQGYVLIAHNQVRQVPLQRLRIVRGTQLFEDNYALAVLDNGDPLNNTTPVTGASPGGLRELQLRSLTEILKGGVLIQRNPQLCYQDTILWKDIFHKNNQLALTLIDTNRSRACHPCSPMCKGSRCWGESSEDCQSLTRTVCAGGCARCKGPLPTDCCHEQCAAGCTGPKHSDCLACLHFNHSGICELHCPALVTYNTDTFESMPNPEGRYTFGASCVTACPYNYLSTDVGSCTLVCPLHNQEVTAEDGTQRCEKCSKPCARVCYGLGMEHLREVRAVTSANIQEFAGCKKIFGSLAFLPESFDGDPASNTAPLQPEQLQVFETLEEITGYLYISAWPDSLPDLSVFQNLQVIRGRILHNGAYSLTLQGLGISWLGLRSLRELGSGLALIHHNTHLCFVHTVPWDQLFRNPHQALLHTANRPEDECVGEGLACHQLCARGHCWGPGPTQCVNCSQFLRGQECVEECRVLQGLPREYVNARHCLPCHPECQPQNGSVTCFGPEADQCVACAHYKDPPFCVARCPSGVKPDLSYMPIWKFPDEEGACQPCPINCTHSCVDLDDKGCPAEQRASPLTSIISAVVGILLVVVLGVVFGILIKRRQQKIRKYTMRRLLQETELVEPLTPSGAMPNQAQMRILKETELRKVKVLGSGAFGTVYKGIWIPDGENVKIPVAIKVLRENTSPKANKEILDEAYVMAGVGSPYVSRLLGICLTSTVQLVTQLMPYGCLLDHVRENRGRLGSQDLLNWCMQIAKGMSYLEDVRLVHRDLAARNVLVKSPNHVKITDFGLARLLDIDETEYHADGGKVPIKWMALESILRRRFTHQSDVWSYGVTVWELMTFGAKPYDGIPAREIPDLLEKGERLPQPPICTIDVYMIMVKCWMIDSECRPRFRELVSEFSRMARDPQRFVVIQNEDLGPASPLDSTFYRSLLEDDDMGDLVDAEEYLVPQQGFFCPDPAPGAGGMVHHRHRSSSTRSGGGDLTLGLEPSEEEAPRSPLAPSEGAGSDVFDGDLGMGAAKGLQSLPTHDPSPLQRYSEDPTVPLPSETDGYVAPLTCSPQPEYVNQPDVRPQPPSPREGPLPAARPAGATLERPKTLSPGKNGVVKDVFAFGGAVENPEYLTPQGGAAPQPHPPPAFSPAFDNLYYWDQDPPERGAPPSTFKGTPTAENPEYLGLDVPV

The term viability denotes a read-out of living cells in per cent, often relative to untreated cells. As a reminder, the inhibition is the change of the read-out against control, counted positive when it falls. Turning to `CCOC(=O)CN1C(=O)C(=O)c2cccc(C)c21`, the viability in assay [1] is 80%; in assay [3], 80% (inactive); in assay [4], 86.5% (inactive); in [5] it was 76% (inactive); in assay [6] (setting [16]), 76.6%; in assay [6] (setting [17]) it was 76%. In addition, the viability is 88.4% (inactive) in [12] and 92.4% (inactive) in assay [13]. Besides, the Her2 level in [2] was 101% (inactive). The differential viability (reversal) in assay [6] (H69AR cells + 2 uM doxorubicin) is -0.56% (inactive). Moreover, the inhibition in [7] is -1.54% (inactive); in assay [8], -0.5% (inactive); in [14] it was 1.77% (inactive). Also, the growth inhibition is 0.235% (inactive) in [9] and -4.38% (inactive) in assay [10]. In assay [11], the viability increase was -4.97% (inactive). In addition, the RAM network inhibition in [15] is 1.05% (inactive).
For the molecule `COc1ccc(-n2c(=O)c3c4c(sc3n3cnnc23)CC(C)CC4)cc1` (stereo not given), the viability in assay [1] is 95.5%; in [3], 95.5% (inactive); in assay [4] it was 67.8% (inactive); in assay [5] it was 72.2% (inactive); in assay [6] (setting [16]), 51%; in [6] (setting [17]), 72.2%. The viability in [12] was 87.8% (inactive); in [13], 92.2% (inactive). Besides, the Her2 level in assay [2] was 88.5% (inactive). Also, in assay [6] (H69AR cells + 2 uM doxorubicin), the differential viability (reversal) was 21.2% (inactive). Moreover, the inhibition in assay [7] was -8.11% (inactive); in assay [8], 0.98% (inactive); in assay [14] it was -0.585% (inactive). Also, the growth inhibition in assay [9] was -10.9% (inactive); in [10], 9.5% (inactive). In addition, the viability increase in [11] was -5.52% (inactive). The RAM network inhibition in assay [15] is 2.05% (inactive).
Consider `Cc1ccc(CNC(=O)C2CCCN(S(=O)(=O)c3cnc[nH]3)C2)cc1` (stereo not given), for which the viability is 94% in assay [1]; 94% (inactive) in assay [3]; 94.5% (inactive) in assay [4]; 106% (inactive) in assay [5]; 92.3% in [6] (setting [16]); 106% in [6] (setting [17]). In addition, the viability was 109% (inactive) in assay [12] and 102% (inactive) in assay [13]. The Her2 level in assay [2] was 110% (inactive). Further, the differential viability (reversal) in assay [6] (H69AR cells + 2 uM doxorubicin) was 13.9% (inactive). Further, the inhibition was -2.13% (inactive) in [7], -3.61% (inactive) in assay [8] and 0.415% (inactive) in assay [14]. Further, the growth inhibition in assay [9] was 0.76% (inactive); in assay [10], 6.6% (inactive). Besides, the viability increase in assay [11] was 0.52% (inactive). In addition, the RAM network inhibition in assay [15] was 1.04% (inactive).
Turning to `O=C(Nc1ccc(CN2CCOCC2)cc1)c1cc2ccccn2n1`, the viability is 100% in [1]; 100% (inactive) in [3]; 94.4% (inactive) in [4]; 94.7% (inactive) in [5]; 95.2% in assay [6] (setting [16]); 94.7% in assay [6] (setting [17]). The figures for the viability in assay [12] and in assay [13] were 100% (inactive) and 95% (inactive), respectively. The Her2 level in assay [2] was 103% (inactive). The differential viability (reversal) in assay [6] (H69AR cells + 2 uM doxorubicin) is -0.47% (inactive). For the same molecule, the inhibition was 0.38% (inactive) in [7], 2.5% (inactive) in assay [8] and 0.65% (inactive) in [14]. For the same molecule, the growth inhibition in [9] was -4.72% (inactive); in [10], 7.87% (inactive). For the same molecule, the viability increase in assay [11] was 2.39% (inactive). Further, the RAM network inhibition in assay [15] was 1.45% (inactive).
As to `Cn1c(SCC(=O)Nc2ccc(F)cc2)nnc1-c1cccnc1`, the viability in assay [1] is 93%; in assay [3] it was 93% (inactive); in [4], 96.5% (inactive); in assay [5], 104% (inactive); in [6] (setting [16]), 90.8%; in [6] (setting [17]) it was 104%. The viability was 104% (inactive) in assay [12] and 101% (inactive) in assay [13]. For the same molecule, the Her2 level in [2] is 106% (inactive). For the same molecule, the differential viability (reversal) in [6] (H69AR cells + 2 uM doxorubicin) is 12.8% (inactive). In addition, the results for the inhibition in [7], in [8] and in [14] were -3.87% (inactive), -2.5% (inactive) and 0.43% (inactive), respectively. Besides, the growth inhibition was -8.06% (inactive) in [9] and 0.86% (inactive) in assay [10]. In [11], the viability increase is 2.18% (inactive). Moreover, the RAM network inhibition in assay [15] is 4.04% (inactive).
